# Screening results from PubChem BioAssay.
# Pf growth 48h: inhibits P. falciparum growth in the first generation, 48 h; P. falciparum luciferase growth in erythrocytes, 48 h; Potency, µM (top dose mostly 28.7 µM), for inactives: at the top dose activity change, negative = inhibition, usual class: inhibitors; actives 5.9% (n = 310,000); further: potency means the concentration at half of the fitted maximal effect; on the % scale 0 is the no-effect control and ±100 the full control effect
#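 Erythrocytes infected with P. falciparum carrying an integrated firefly luciferase reporter (2% hematocrit, 0.1% parasitemia final) were exposed to compounds in RPMI 1640 with 0.5% Albumax at 37 C, 5% CO2. Growth inhibition was scored as reduced luminescence.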
# Marburg entry inh: blocks Marburg virus binding to or entry into cells | Marburg virus pseudotyped entry inhibition, cell reporter | Potency, µM (doses to about 37.8 µM), inactives show at the highest dose activity change, negative = inhibition, actives largely listed as inhibitors | actives 1.8% (n = 300,000) | AID 540276; calls by dose curve; tested in HEK293 cells; further: potency means the concentration at half of the fitted maximal effect; on the % scale 0 is the no-effect control and ±100 the full control effect
# Shiga inhibitor: inhibitors of Shiga toxin in Vero cells | Vero cells, Shiga toxin protein synthesis inhibition reporter | inhibition, % at 38.7 µM | actives 9.2% (n = 290,000) | AID 2315; in the data active means inhibition mostly above about 28%, no sharp cut-off; inactive means mostly below about 43%; further: 0% is about no effect
# Cycloheximide cs: affects cycloheximide protein synthesis inhibition readout, counter-screen; cell reporter, cycloheximide protein synthesis inhibition counterscreen; max response, %; actives 12% (n = 300,000); AID 2314; in the data active means max response mostly above about 13%, no sharp cut-off; inactive means mostly below about 14%; further: read at 38.3 µM for the half of the compounds with a filed dose; 0% is about no effect
# Pf growth 96h: inhibits malaria parasite growth, 96 h. Potency, µM (titrated, usually from 28.7 µM), for the others: top-dose activity change, negative = inhibition, hits mostly inhibitors. P. falciparum luciferase reporter growth, 96 h. actives 6.9% (n = 320,000); further: potency means the concentration at half of the fitted maximal effect; on the % scale 0 is the no-effect control and ±100 the full control effect
#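 P. falciparum expressing integrated firefly luciferase grown in erythrocytes (2% hematocrit, 0.05% parasitemia final) with compounds for 96 hours at 37 C, 5% CO2. Growth inhibition read as loss of luminescence after adding luciferase detection reagent.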
# LASV entry inh: Lassa virus entry inhibition | Lassa virus pseudotype entry inhibition, cell reporter | Potency, µM (titrated, usually from 37.9 µM), inactives show at the highest dose activity change, negative = inhibition, most hits filed as inhibitors | actives 1.2% (n = 300,000) | AID 540256; calls by dose curve; tested in HEK293 cells; further: potency means the concentration at half of the fitted maximal effect; on the % scale 0 is the no-effect control and ±100 the full control effect; nearly all actives have a fitted effect of over 50% in size
# * marks the source's active call; other numbers are inactive results; i = inactive; ? = inconclusive; · = no result shown; + = active, no number; [ ] = another dose, or the depositor's remark. The list is not random: actives were taken first. Their share in the collection is about 19%. Unless noted, the call rests on the fitted dose curve; in most records, active means well fitted inhibition curve with a large enough effect; inconclusive means small, poorly fitted or top-dose-only effect, or another doubt; inactive means no such curve, though single readings can be large or run the other way.
SMILES,Pf growth 48h,Marburg entry inh,Shiga inhibitor,Cycloheximide cs,Pf growth 96h,LASV entry inh
CCOC(=O)c1ccc(NC(=S)N(Cc2cccnc2)Cc2ccco2)cc1,?,?,-4,0,?,-2%
CCN(CC(=O)Nc1c(F)cccc1F)C(=O)COc1cccc2c1OC(C)(C)C2,-3%,9%[46.1 µM],·,·,?,-22%
C=C(C)C1CC=C(C)/C(=N/NC(=O)COc2ccccc2Cl)C1 (stereo unspecified),?,-7%,19,-4,?,-20%
COc1cc(-c2nc3ccccn3c2/N=C/c2cc(OC)c(OC)c(OC)c2)ccc1O,·,16%,·,·,·,3%
CCOC(=O)c1cc(C#N)c(N2CCN(C(=O)c3cccc(C(F)(F)F)c3)CC2)nc1C(F)(F)F,5.9µM*,5µM*,-18,-2,?,1.8µM*
O=C(/C=C/Nc1cccc([N+](=O)[O-])c1)c1cccs1,·,-4%,89*,32*,152%,-2%
Cc1cccc(CSc2ncc(Cl)c(C(=O)Nc3sc4c(c3C(N)=O)CCCC4)n2)c1,·,17%[46.1 µM],·,·,·,1%[46.1 µM]
CO[C@H]1C=CO[C@@]2(C)Oc3c(C)c(O)c4c(O)c(c(C=NN5CCN(C6CCCC6)CC5)c(O)c4c3C2=O)NC(=O)C(C)=CC=C[C@H](C)[C@H](O)[C@@H](C)[C@@H](O)[C@@H](C)[C@H](OC(C)=O)[C@@H]1C,·,·,-15,-3,·,·
CCOC(=O)C(NS(=O)(=O)c1ccccc1)(C(F)(F)F)P(=O)(OCC(C)C)OCC(C)C (stereo unspecified),·,?,-4,-1,-3%,?
O=C(Cn1cc(S(=O)(=O)Cc2cccc(Cl)c2)c2ccccc21)Nc1ccc(F)c(Cl)c1,·,·,·,·,·,-16%[46.1 µM]
O=C(/C=C\c1ccccc1)Nc1nccs1,97%,-50%,59*,39*,64%,?
Cc1cc(C)n2nc(C(=O)NCc3cccc(C(F)(F)F)c3)nc2n1,8%,?,-15,-1,-2%,0%
CN(C)S(=O)(=O)c1ccc(C(=O)NCC(=O)N/N=C/c2ccco2)cc1,0%,12%,3,-1,1%,-8%
COc1cccc(-c2nc3c(c(=O)[nH]c(=O)n3Cc3ccccc3)n2CCO)c1OC(F)F,?,-25%[46.1 µM],2,-2,?,?
COCCN(Cc1cc2cc(C)ccc2n2nnnc12)C(=S)Nc1ccccc1C,35%,·,3,8,-19%,·
NC(=O)c1c(NC(=O)c2cccnc2)sc2c1CCCC2,137%,28%[46.1 µM],73*,19,?,?
O=C(Nc1nc(-c2ccccc2)cs1)c1ccccc1NS(=O)(=O)c1ccc(F)cc1,13µM*,?,27,1,3.7µM*,3.7µM*
C/C(N)=C(/C#N)C(=O)COC(=O)c1cccc(O)c1,40%,?,97*,17,266%,-6%[46.1 µM]
Cc1cc([N+](=O)[O-])ccc1NC(=O)CN1C2CCC1CC(NC(=O)NC13CC4CC(CC(C4)C1)C3)C2 (stereo unspecified),10µM*,?,-7,-4,23%,-21%[46.1 µM]
Cc1occc1C(=O)NN=C1C2CC3CC(C2)CC1C3,334%,?,30*,28*,165%,4%
O=C(CSc1nnnn1-c1ccccc1)N1CCCc2ccccc21,·,12%,4,5,?,10%
CCS(=O)(=O)c1nc2ccccc2n1CC(=O)N1CCCCC1,-9%,?,-2,10,10µM*,?
CC1CCCN(c2ccc(C(=O)NCc3cccs3)cn2)C1 (stereo unspecified),23%,12%,+,45*,?,10µM*
COc1ccc(CCN=C(N)NS(=O)(=O)c2cc(F)ccc2F)cc1,29%,·,-11,-1,-13%,·
CCCCC[n+]1ccn(C2=C([O-])c3ccccc3C(=O)/C2=N\S(=O)(=O)c2ccccc2)c1,2.9µM*,22µM*,-7,-4,5.9µM*,?
SMILES,Pf growth 48h,Marburg entry inh,Shiga inhibitor,Cycloheximide cs,Pf growth 96h,LASV entry inh
O=C(c1cc2ccccc2o1)c1nc2c(n1O)CCCCC2,55%,-10%[46.1 µM],83*,47*,·,18%
COc1ccc(-n2cnc3cc(NCc4cccs4)ccc32)cc1,?,3%,100*,51*,8%,?
COc1cccc(C(=O)Oc2ccc3ccc(O)cc3c2)c1,72%,·,·,39*,-5%,·
N#Cc1ccc(C(=O)Nc2ccc(Cl)c(-c3nc4cc(Cl)ccc4o3)c2)c(F)c1,·,-3%[46.1 µM],·,·,·,-11%[46.1 µM]
COc1ccc(OC)c(NC(=O)CSc2nnc(Cc3cccn3C)n2CCc2ccccc2)c1,5.2µM*,-6%,-27,0,12µM*,35%[14.3 µM]
CC1(c2ccccc2)CC(C)(C)N2C(=O)Cc3cccc1c32 (stereo unspecified),15µM*,?,-14,-4,42%[5.75 µM],?
CC1CCCCN1C(=O)c1cc(F)c(F)cc1Cl (stereo unspecified),-9%,-5%,2,-1,?,16%
O=C(CCNC(=O)c1ccco1)NCCc1ccc(Cl)cc1,7%,-6%,-19,10,?,15%
C=CCNC(=O)c1ccc(-c2ccc([N+](=O)[O-])cc2)o1,64%,?,+,19*,31%,?
Cc1ccc(/C=C2\C(=O)NC(=O)N(CCc3ccc(F)cc3)C2=O)s1,77%,11%,29,6,-9%,2%
C/C(=N\NC(=O)C(c1ccccc1)c1ccccc1)c1ccccn1,2.3µM*,?,-1,-3,2.3µM*,?
CC(=O)c1c(-c2ccccc2)c2cc([N+](=O)[O-])ccc2[nH]c1=O,?,·,1,-7,11%,·
CCNc1nc(NCC)nc(C(=O)NN)n1,-15%,-29%[46.1 µM],-7,-2,9%,4%
O=c1/c(=C/c2ccc(O)c([N+](=O)[O-])c2)sc2nc3ccccc3n12,11%,9%[46.1 µM],94*,33*,?,?
COc1ccc(C(=O)NNC(=O)COC(=O)c2sccc2C)cc1,44%,·,·,·,-9%,·
CSc1cccc(NC(=O)/C=C/c2ccco2)c1,142%,17%[46.1 µM],110*,55*,55%,-3%
C=CCNC(=O)c1ccc(-c2cccc([N+](=O)[O-])c2)o1,53%,?,69*,37*,-30%,-2%
NNC(=O)c1cc2ccccc2cc1O,?,?,10,7,10%,13%
CC(C)(C)C(=O)COC(=O)c1ccccc1O,·,18%,20,13,31%,11%
CC(C)C(NC(=O)C(c1ccccc1)c1ccccc1)c1nc2ccccc2[nH]1 (stereo unspecified),9.3µM*,?,-6,-2,·,-29%
O=C(c1cc(-c2ccccc2)on1)N1CCC2(CC1)OCCO2,61%,·,79*,32*,20%,·
Cc1ccc(C)c(N2CCN(C(=O)CNS(=O)(=O)c3cccs3)CC2)c1,-23%,?,6,7,·,-9%
COc1ccc(C(C(=O)NC2CCCCC2)N(C(=O)CCl)c2ccc(OC)cc2)cc1 (stereo unspecified),-17%,-15%,-2,1,9.3µM*,-24%
Cc1ccc(OCCC(=O)OCC(=O)NC2CCCC2)cc1,10%,4%,·,·,-2%,12%
CCCOc1ccc(-c2nc(C#N)c(N3CCC(C(N)=O)CC3)o2)cc1,-2%,0%,15,-4,10µM*,-3%
O=C1NC(c2ccccc2O)Nc2ccccc21 (stereo unspecified),-8%,·,10,13,-25%,·
